Screening data deposited in PubChem by National Center for Advancing Translational Sciences (NCATS).
Tau ThT inhib: tau fibrillization inhibition (ThT binding). P10636. recombinant tau K18 P301L, heparin-induced fibrillization, ThT fluorescence. Potency, µM (titrated, usually from 57.4 µM), without a hit: at the top dose activity, negative = inhibition, most hits filed as inhibitors. hit rate 2.1% among 270,000. AID 1460; also: potency is read from the fitted curve at half-maximal effect; nearly all actives have a fitted effect of over 55% in size
Target sequence (P10636 561-689 P618L limits assumed): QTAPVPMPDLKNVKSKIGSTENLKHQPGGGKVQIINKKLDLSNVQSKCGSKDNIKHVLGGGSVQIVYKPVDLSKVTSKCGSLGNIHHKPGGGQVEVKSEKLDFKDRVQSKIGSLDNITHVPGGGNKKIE
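Using a mix of unlabeled (15 uM) and Alexa 594-labeled (0.24 uM) tau K18 P301L, heparin-triggered fibrillization over 6 hr at 37 C was scored by ThT fluorescence.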
Tau fibril FP: inhibitors of human tau fibril formation; Potency, µM (top dose mostly 57.7 µM), inactives show at the top dose activity, negative = inhibition, usual class: inhibitors; P10636; K18 P301L tau heparin fibrillization, Alexa594 FP, 6 h; AID 1468; hit rate 0.39% among 280,000; also: potency is read from the fitted curve at half-maximal effect; nearly all actives have a fitted effect of over 55% in size
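Heparin (20 uM) drove fibril formation of recombinant tau K18 P301L, 15 uM unlabeled with 0.24 uM Alexa 594 label, for 6 hr at 37 C in 100 mM sodium acetate pH 7. Fluorescence polarization (555/632 nm) read 1 hr after 30 uM ThT.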
Sfp inh: Sfp phosphopantetheinyl transferase inhibition; Biochemical Sfp PPTase activity, qHTS; Potency, µM, for the others: largest response in the series, negative = inhibition, actives largely listed as inhibitors; hit rate 3.5% among 310,000; AID 1490;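 also: the enzyme is Sfp with the accession as filed and its product quenches rhodamine fluorescence; potency is read from the fitted curve at half-maximal effect; 0% = enzyme reaction without inhibitor and -100% = no enzyme wells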
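Fluorescence-quenching assay: 15 nM Sfp-PPTase preincubated 15 min at room temperature with compound, then 5 uM rhodamine-CoA and 12.5 uM BHQ-2-labelled YbbR peptide added. Fluorescence (ex 525/em 598 nm) read at start and after 30 min; difference gives rate.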
Coupling enz: counter-screen for Giardia aldolase inhibitors: coupling enzyme system. coupling enzyme system counterscreen, AmpLite Red fluorescence. activity change, negative = inhibition, % at 58.2 µM, hits read low. hit rate 0.67% among 290,000. AID 2472; in the data active = activity change below about -30%
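Counterscreen lacking aldolase: glyceraldehyde-3-phosphate coupling-enzyme reagent preincubated 10 min at RT with compound (at 57.5 uM final), then substrate/coupling system with AmpLite Red added; fluorescence read at 525/598 nm after 20 min RT.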
Tau fluor counter: counter-screen for tau fibril formation inhibitors; AID 1463; hit rate 0.93% among 280,000; Potency, µM (doses to about 57.7 µM), for inactives: at the top dose activity change, negative = decrease; tau K18 P301L Alexa594 fluorescence, heparin fibrillization; also: potency is read from the fitted curve at half-maximal effect; nearly all actives have a fitted effect of over 55% in size
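Human tau K18 P301L (15 uM unlabeled, 0.24 uM Alexa 594-labeled) in 100 mM sodium acetate pH 7 with 20 uM heparin, 6 hr at 37 C. ThT 30 uM added, 1 hr ambient; Alexa 594 FP and total fluorescence read at 555/632 nm.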
* hit, by the source's call; u = inconclusive; x = not tested or not shown; ! = not active in a repeat; [ ] = another dose, or the depositor's remark. In the library only some 5.2% were active in any assay of this set; here they are far more common. Unless noted, calls follow the shape of the dose curve; as a rule, active = well fitted curve in the direction sought with a large enough effect; inconclusive = small, poorly fitted or top-dose-only effect, or another doubt; inactive = no such curve, though single readings can be large; an effect the other way counts as inactive or inconclusive. Unless noted, % is scaled to controls: 0 for no effect and ±100 for the full control effect.

SMILES	Tau ThT inhib	Tau fibril FP	Sfp inh	Coupling enz	Tau fluor counter
Cc1ccc2c(c1)c1c3n2CCN=C3CCC1	u	0%	4%	0	-15%
Clc1cccc(CSc2ccc(-c3cccnc3)nn2)c1	u	9%	6%	0	-15%
Cc1cccn2c(=O)c3cc(C(=O)NC4CCCCC4)c(=N)n(Cc4ccccc4)c3nc12	x	x	28µM*	x	x
Cn1ccc(=S)c2ccccc21	u	-14%	35µM*	-22	-4%
O=C1NC(=Nc2ccccc2)S/C1=C\c1ccccc1	x	x	17%	2	x
Cc1cc(C)n2c(=S)[nH]nc2n1	u	u	2.8µM*	0	-16%
CS(=O)(=O)N1CCC2(CC1)CN(c1cccc(-c3ccccc3)c1)C2	x	x	3%	-2	x
N#Cc1cc2c(N)c(C(=O)Nc3ccccc3)sc2nc1N	7.9µM*	16%	-29%	3	u
CC(=O)OCOC(c1ccc2ccccc2c1)P(=O)(OCOC(C)=O)OCOC(C)=O (stereo not drawn)	-2%	-4%	13%	x	-4%
O=C(CSc1nnc(SCc2ccccc2)s1)N/N=C/C=C\c1ccco1	u	-15%	11µM*	1	-20%
Cc1ccc2oc(-c3cc(NC(=O)c4ccco4)ccc3Cl)nc2c1	-11%	u	x	x	u
CC[C@H](C)[C@H](NC(=O)[C@H](C)NC(=O)[C@H](CC(=O)O)NC(=O)[C@H](CO)NC(=O)[C@@H](N)Cc1cnc[nH]1)C(=O)N[C@@H](Cc1ccccc1)C(=O)N[C@H](C(=O)N[C@@H](CCC(N)=O)C(=O)N[C@@H](CCC(N)=O)C(=O)N[C@@H](Cc1ccc(O)cc1)C(=O)N[C@@H](CO)C(=O)N[C@@H](CCCCN)C(=O)N[C@@H](CC(C)C)C(=O)N[C@@H](CC(C)C)C(=O)N[C@@H](C)C(=O)N[C@@H](CCCCN)C(=O)N[C@@H](CC(C)C)C(=O)N[C@@H](C)C(=O)N[C@@H](CC(C)C)C(=O)N[C@@H](CCC(N)=O)C(=O)N[C@@H](CCCCN)C(=O)N[C@@H](Cc1ccc(O)cc1)C(=O)N[C@@H](CC(C)C)C(=O)N[C@@H](C)C(=O)N[C@@H](CO)C(=O)N[C@H](C(=O)N[C@@H](CC(C)C)C(=O)NCC(=O)N[C@@H](CO)C(=O)N[C@@H](CCCNC(=N)N)C(=O)N[C@H](C(=O)N[C@@H](CO)C(=O)N1CCC[C@H]1C(=O)N1CCC[C@H]1C(=O)N1CCC[C@H]1C(N)=O)[C@@H](C)O)[C@@H](C)CC)[C@@H](C)O	x	x	22%	1	x
O=C1NC(c2ccccc2)=C(c2ccc3ccccc3n2)C(c2ccncc2)N1 (stereo not drawn)	11µM*	-16%	14%	-1	u
COc1ccc(NCc2cc3cc4c(cc3n(CC(=O)Nc3ccc(F)cc3)c2=O)OCCO4)cc1	-7%	u	x	x	11µM*[quencher]
Cc1ccc(OCc2cc(=O)n3c4c(sc3n2)CCCC4)cc1C	u	-2%	x	x	-5%
Oc1ccc(N2CCN(Cc3cc4c(cc3Br)OCCO4)CC2)cc1	x	x	50µM*	1	x
Cc1ccc(C(C2=C(O)CC(C)(C)CC2=O)C2C(=O)CC(C)(C)CC2=O)s1 (stereo not drawn)	-18%	-5%	35µM*	4	-3%
COc1ccccc1CN1CCN(C(CC(C)C)c2nnnn2Cc2cccs2)CC1 (stereo not drawn)	-2%	4%	89µM*	1	-14%
C=CCn1c(C)cc(-c2csc(NCC)n2)c1C	u	-14%	u	-9	u
COc1cccc(-c2cn3c(n2)sc2cc(C(=O)NCCc4ccc(OC)c(OC)c4)ccc23)c1	-3%	3%	x	x	9%
COc1cccc(OC)c1OCCNC(C)(C)C	-5%	-7%	-12%	-1	0%
CCc1nn2c(=O)cc(COC(=O)c3cccc(NC(=O)COc4ccccc4F)c3)nc2s1	u	4%	x	x	-12%
COc1ccc(NC(=S)N2CCN(C(=O)c3ccco3)CC2)c(OC)c1	-4%	4%	40µM*	1	-3%
CCOc1ccc(N=Nc2c(C)noc2C)cc1	16µM*	-11%	-2%	5	-23%
COc1ccc(NC(=O)Nc2ccc(F)cc2)c(C)c1	-9%	1%	10%	4	-14%
